HT1080NT lethal: qHTS for induction of synthetic lethality in tumor cells producing 2HG: qHTS for the HT-1080-NT fibrosarcoma cell line; HT-1080-NT fibrosarcoma viability, CellTiter-Glo ATP luminescence, 48 h; 360,000 tested, 1.6% active; Potency, µM (highest dose often 46.1 µM), usual class: cytotoxic; AID 686970, 2013;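 further: NT is the 2HG producing partner of a matched IDH1 knockdown line; nearly all actives have a fitted effect of over 55% in size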
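HT-1080-NT fibrosarcoma cells (2HG-overproducing), 750 cells/well in RPMI with 5% FBS, dosed after 2 h and incubated 48 h at 37C. CellTiter-Glo luminescence normalized to DMSO and no-cell wells; concentration-response curves fitted and classed.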
TDP1 cell noCPT: qHTS for Inhibitors of human tyrosyl-DNA phosphodiesterase 1 (TDP1): qHTS in cells in absence of CPT | DT40 Tdp1-/- hTDP1 cells, no CPT, ATP luminescence, 48 h | Potency, µM (doses to about 46.2 µM), usual class: inhibitors | 420,000 tested, 15% active; further: nearly all actives have a fitted effect of over 55% in size
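Stably hTDP1-transfected Tdp1-null chicken DT40 cells were treated with library compounds minus camptothecin and grown for at least 48 hr at 37 °C, after which cellular ATP was quantified by luminescence.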
IL1B secr inh: qHTS for Inhibitors of Inflammasome Signaling: IL-1-beta AlphaLISA Primary Screen | activity change, % at 57.5 µM | 360,000 tested, 4.7% active | THP-1 LPS/ATP IL-1B secretion, AlphaLISA, 16 h; stronger effect = lower value | AID 743279, 2014; in the data active means activity change below about -50%; inconclusive means mostly about -30% to -49%
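THP-1 cells pretreated 1 hr with compounds (up to 57.5 uM final), then stimulated with LPS (250 ng/mL final) plus ATP (1.25 mM final); secreted IL-1B measured by AlphaLISA after 16 hr, decreased signal indicating inhibition.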
TDP1 cell CPT: qHTS for Inhibitors of human tyrosyl-DNA phosphodiesterase 1 (TDP1): qHTS in cells in presence of CPT; chicken DT40 Tdp1-/-;hTDP1 cells + 20 nM CPT, ATP luminescence, 48 h; Potency, µM (series often up to 46.2 µM), usual class: inhibitors; 420,000 tested, 12% active; AID 686979, 2013; further: nearly all actives have a fitted effect of over 55% in size
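Chicken DT40 Tdp1-/- cells complemented with human TDP1, 400 cells/well, exposed to compounds plus 20 nM camptothecin for at least 48 h at 37 C; viability read as ATP content by CellTiter-Glo luminescence.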
HT1080 IDH1KD tx: qHTS for induction of synthetic lethality in tumor cells producing 2HG: qHTS for the HT-1080-IDH1KD cell line; 360,000 tested, 2% active; Potency, µM (doses to about 46.1 µM), hits mostly cytotoxic; HT-1080 IDH1 knockdown viability, ATP luminescence, 48 h
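% activity derives from luminescence (CellTiter-Glo), normalised to DMSO and no-cell wells. HT-1080-IDH1KD cells, 750/well, had 48 h compound exposure at 37 °C.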
Large screens that a line does not name were inactive. Rows were chosen to be rich in hits. Some 19% of all compounds tested hit in one or more screens of this group. Unless noted, the call rests on the fitted dose curve; in most records, active means well fitted curve in the direction sought with a large enough effect; inconclusive means small, poorly fitted or top-dose-only effect, or another doubt; inactive means no such curve, though single readings can be large; an effect the other way counts as inactive or inconclusive.

CCCS(=O)(=O)c1cnc(C2COc3ccccc3O2)nc1N (stereo unspecified)	TDP1 cell noCPT 16.4µM, TDP1 cell CPT inconclusive, HT1080 IDH1KD tx inconclusive
CC(=O)c1cc(NC(=O)c2ccccc2)c(=O)oc1C	TDP1 cell noCPT 33µM, IL1B secr inh -102, TDP1 cell CPT inconclusive, HT1080 IDH1KD tx inconclusive
COC(=O)C1CCN(C(=O)C2CC(=O)N(c3ccc(C)c(Cl)c3)C2)CC1 (stereo unspecified)	none
COC(=O)C=C1CCC2C3CCC4=CC(=O)CCC4(C)C3C(=O)CC12C (stereo unspecified)	TDP1 cell noCPT inconclusive
COc1ccc(CNc2ncc(-c3ccccc3)n2C)c2ccccc12	TDP1 cell noCPT inconclusive, TDP1 cell CPT inconclusive
COc1ccc(C(C(=O)NC2CCCC2)N(C(=O)Cc2cccs2)C2CC2)cc1OC (stereo unspecified)	none
COC(=O)[C@@]12C[C@@H](CC(=O)NCc3cccc4ccccc34)C(=O)N(CCc3ccc(OC)c(OC)c3)C1=CCC(C)(C)C2	HT1080NT lethal inconclusive, TDP1 cell noCPT inconclusive, TDP1 cell CPT inconclusive
N#Cc1ccc(CN2CC3(CCN(C(=O)c4cnccn4)CC3)C2)cc1	none (no result: HT1080NT lethal, IL1B secr inh, HT1080 IDH1KD tx)
Cc1cccc(Cn2c(=O)c3c(nc4n3CCCN4Cc3ccccc3)n(C)c2=O)c1	TDP1 cell noCPT 11µM, IL1B secr inh inconclusive, TDP1 cell CPT inconclusive
c1cncc(-c2cncnc2-n2ccnc2)c1	none (no result: HT1080NT lethal, IL1B secr inh, HT1080 IDH1KD tx)
CCN(Cc1ccccc1)Cc1c(O)ccc2c(=O)c(-c3ccccc3Cl)coc12	none (no result: HT1080NT lethal, IL1B secr inh, HT1080 IDH1KD tx)
O=C(Nc1ccccc1N1CCN(C(=O)c2ccc(Cl)cc2)CC1)c1cc2ccccc2o1	TDP1 cell noCPT inconclusive, TDP1 cell CPT 26µM
Cc1oc(-c2ccc(Cl)cc2)nc1CSCC(=O)NC1CCN(Cc2ccccc2)CC1	HT1080NT lethal inconclusive, TDP1 cell noCPT inconclusive, IL1B secr inh -61, TDP1 cell CPT inconclusive
O=C(Cn1c2[n+](c3ccc(C(F)(F)F)cc31)CCCCC2)c1ccc2c(c1)OCCO2	TDP1 cell noCPT 20.6µM, TDP1 cell CPT inconclusive
COc1ccc(N(Cc2ccccc2)C(=O)CSc2nnc(Cn3nnc4ccccc43)o2)cc1	TDP1 cell noCPT 23.1µM, TDP1 cell CPT 25.9µM
CCc1c(C)nc2ncnn2c1N1CCCC(C(=O)NCc2ccco2)C1 (stereo unspecified)	TDP1 cell noCPT inconclusive, TDP1 cell CPT inconclusive
Cc1cc(C)c(C(=O)Cn2cnc3cc([N+](=O)[O-])ccc3c2=O)cc1C	TDP1 cell noCPT 18µM, TDP1 cell CPT inconclusive
COc1cc(-c2cc(C(=O)O)c3c(OC)c(OC)c(OC)cc3n2)ccc1O	none
COC(C[C@@H]1O[C@H]1C(=O)[C@@H](C)OCc1ccccc1)OC	IL1B secr inh inconclusive, TDP1 cell CPT 18µM
COC(=O)c1ccc(C(=O)OC)c(NC(=O)C(C)(C)C)c1	HT1080 IDH1KD tx inconclusive
O=C1C=C(c2c(O)ccc3ccccc23)c2ccccc2C1=O	HT1080NT lethal 7.3µM, TDP1 cell noCPT 1.2µM, IL1B secr inh -117, TDP1 cell CPT 1.2µM, HT1080 IDH1KD tx inconclusive
O=C(NCc1ccco1)C1CCN(C(=O)c2cc3sccc3n2Cc2ccc(Cl)cc2)CC1	TDP1 cell noCPT inconclusive, IL1B secr inh -87, TDP1 cell CPT 18µM (no result: HT1080NT lethal, HT1080 IDH1KD tx)
COc1ccc(/C=N/Nc2cc(N3CCCC3)nc(N3CCCC3)n2)cc1	HT1080NT lethal 13µM, TDP1 cell noCPT 20.6µM, IL1B secr inh -90.8, TDP1 cell CPT 20.6µM, HT1080 IDH1KD tx 16.4µM
COc1ccc(-c2cccc([C@H]3[C@@H]4C=CC[C@@H](C)[C@@H]4C(=O)N3Cc3ccccc3)c2)cc1	HT1080NT lethal inconclusive, TDP1 cell noCPT 21µM, TDP1 cell CPT 23µM, HT1080 IDH1KD tx inconclusive
O=C(Nc1cc(Cl)ccc1Cl)c1cc(S(=O)(=O)N2CCCc3ccccc32)ccc1F	TDP1 cell noCPT inconclusive, TDP1 cell CPT 23µM (no result: HT1080NT lethal, IL1B secr inh, HT1080 IDH1KD tx)
CCN(Cc1ccccc1OC)CC1CCCN(CCc2cccc(OC)c2)C1 (stereo unspecified)	TDP1 cell noCPT inconclusive, IL1B secr inh inconclusive, TDP1 cell CPT 14.6µM, HT1080 IDH1KD tx inconclusive
NCCSC1CC(=O)N(Cc2ccc(F)cc2)C1=O (stereo unspecified)	none
CCOC(=O)C1=C(C)NC2=C(C(=O)c3ccccc32)C1c1cccnc1 (stereo unspecified)	TDP1 cell noCPT inconclusive, TDP1 cell CPT inconclusive
O=C(CNC(=O)c1ccccc1)OCC(=O)c1cccs1	none
CC(C)c1onc(C(=O)NCCc2ccccc2)c1[N+](=O)[O-]	HT1080NT lethal inconclusive, TDP1 cell noCPT inconclusive, TDP1 cell CPT 21µM, HT1080 IDH1KD tx inconclusive
CCCCCCn1cc(C(=O)OCC)c(=O)c2cc(F)c(F)cc21	TDP1 cell noCPT 23µM, IL1B secr inh inconclusive, TDP1 cell CPT inconclusive
CCOC(=O)N1CCN(C(=O)c2ccc3c(c2)NC(=O)/C(=C\c2ccc(OC)c(OC)c2)S3)CC1	TDP1 cell noCPT 16.4µM, TDP1 cell CPT inconclusive
CC(=O)Nc1ccc2c(c1)c1ccccc1n2C(C)=O	TDP1 cell noCPT inconclusive, TDP1 cell CPT inconclusive
O=C(/C=C/c1cccc([N+](=O)[O-])c1)Nc1ccccc1N1CCOCC1	TDP1 cell noCPT inconclusive, TDP1 cell CPT inconclusive
Cc1cccc(OCCSc2nc3c([nH]2)c(=N)ncn3Cc2ccccc2)c1	HT1080NT lethal inconclusive, TDP1 cell noCPT 16µM, TDP1 cell CPT 21µM, HT1080 IDH1KD tx inconclusive
CN(c1ccccc1)S(=O)(=O)c1cccc(NC(=O)c2ccc3ncsc3c2)c1	HT1080NT lethal inconclusive, TDP1 cell noCPT inconclusive, IL1B secr inh -69, TDP1 cell CPT 10µM, HT1080 IDH1KD tx inconclusive
O=C(N/N=C/c1ccc2ncccc2c1)c1cc(-c2cccs2)nc2ccccc12	TDP1 cell noCPT 3.3µM, TDP1 cell CPT 2.9µM
COCCNC(=O)C(=O)N/N=C(\C)CC(=O)Nc1cccnc1	none
Cc1cccc(N(CC(=O)NCc2ccco2)C(=O)CCC(=O)Nc2nccs2)c1	none
C/C(Cn1nnc([N+](=O)[O-])n1)=N\NC(=O)c1ccncc1	TDP1 cell noCPT 21µM, TDP1 cell CPT 16µM
NCCCN(Cc1ccc(Cl)c(Cl)c1)c1ccccn1	HT1080NT lethal 13µM, TDP1 cell noCPT 8.9µM, TDP1 cell CPT 10µM, HT1080 IDH1KD tx 11µM (no result: IL1B secr inh)
OCCC1CN(Cc2cnc(-c3ccccc3)s2)CCN1C1CCCC1 (stereo unspecified)	IL1B secr inh -81

Screens from PubChem.
